# Shown are actives, neighbours in structure and some others; about 5.2% of the full set was active somewhere.
# Tau fibril FP: tau fibrillization inhibition (FP); 280,000 tested, 0.39% active; K18 P301L tau heparin fibrillization, Alexa594 FP, 6 h; Potency, µM (top dose mostly 57.7 µM), for the others: top-dose activity, negative = inhibition, usual class: inhibitors; also: potency is read from the fitted curve at half-maximal effect; nearly all actives have a fitted effect of over 55% in size
# Target sequence (P10636 561-689 P618L limits assumed): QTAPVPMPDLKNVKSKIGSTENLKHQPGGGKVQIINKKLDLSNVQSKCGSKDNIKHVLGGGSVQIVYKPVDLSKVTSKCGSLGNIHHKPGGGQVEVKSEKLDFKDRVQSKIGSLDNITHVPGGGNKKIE
#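 Read-out: fluorescence polarization of Alexa 594-labeled tau (0.24 uM), 555 nm excitation, 632 nm emission. Mixtures held 15 uM unlabeled K18 P301L, compound and 20 uM heparin, pH 7 acetate buffer, incubated 6 hr at 37 C.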
# Sfp inh: inhibitors of Bacillus subtilis Sfp phosphopantetheinyl transferase; Q9F4F7; Biochemical Sfp PPTase activity, qHTS; Potency, µM, inactives show largest response in the series, negative = inhibition, most hits filed as inhibitors; 310,000 tested, 3.5% active;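 also: the enzyme is Sfp with the accession as filed and its product quenches rhodamine fluorescence; potency is read from the fitted curve at half-maximal effect; 0% = enzyme reaction without inhibitor and -100% = no enzyme wells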
#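 Fluorescence-quenching assay: 15 nM Sfp-PPTase preincubated 15 min at room temperature with compound, then 5 uM rhodamine-CoA and 12.5 uM BHQ-2-labelled YbbR peptide added. Fluorescence (ex 525/em 598 nm) read at start and after 30 min; difference gives rate.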
# Tau fluor cs: counter-screen for tau fibril formation inhibitors | tau K18 P301L Alexa594 fluorescence, heparin fibrillization | Potency, µM (top dose mostly 57.7 µM), for the others: top-dose activity change, negative = decrease | 280,000 tested, 0.93% active; also: potency is read from the fitted curve at half-maximal effect; nearly all actives have a fitted effect of over 55% in size
#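 Human tau K18 P301L (15 uM unlabeled, 0.24 uM Alexa 594-labeled) in 100 mM sodium acetate pH 7 with 20 uM heparin, 6 hr at 37 C. ThT 30 uM added, 1 hr ambient; Alexa 594 FP and total fluorescence read at 555/632 nm.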
# Tau ThT inhib: inhibitors of human tau fibril formation, thioflavin T binding; P10636; recombinant tau K18 P301L (four-repeat tau fragment), heparin-induced fibrillization, ThT fluorescence; Potency, µM (highest dose often 57.4 µM), for the others: at the highest dose activity, negative = inhibition, usual class: inhibitors; 270,000 tested, 2.1% active; also: potency is read from the fitted curve at half-maximal effect; nearly all actives have a fitted effect of over 55% in size
#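 Tau K18 P301L fragment (15 uM unlabeled plus 0.24 uM Alexa 594-labeled) in 100 mM sodium acetate pH 7 with compound, fibrillization induced by 20 uM heparin for 6 hr at 37 C. Thioflavin T (30 uM) added, fluorescence read after 1 hr (ex 450, em 510 nm).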
# Coupling enz: inhibits coupling enzyme system, counter-screen for aldolase hits | coupling enzyme system counterscreen, AmpLite Red fluorescence | activity change, negative = inhibition, % at 58.2 µM, hits read low | 290,000 tested, 0.67% active | AID 2472; in the data active = activity change below about -30%
#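 Counterscreen of the coupled detection system alone, without aldolase: glyceraldehyde-3-phosphate coupling enzymes plus AmpLite Red readout. Compounds at 57.5 uM final, 10 min RT preincubation, 20 min RT reaction, fluorescence 525/598 nm.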
# The depositor's hits bear a star; ? = inconclusive; . = not tested or not shown; [ ] = dose if it differs, or a comment. Unless noted, calls follow the shape of the dose curve; as a rule, active = well fitted curve in the direction sought with a large enough effect; inconclusive = small, poorly fitted or top-dose-only effect, or another doubt; inactive = no such curve, though single readings can be large; an effect the other way counts as inactive or inconclusive. Unless noted, % is scaled to controls: 0 for no effect and ±100 for the full control effect.
SMILES,Tau fibril FP,Sfp inh,Tau fluor cs,Tau ThT inhib,Coupling enz
CC(=O)c1c(C)oc2c1cc(O)c1ccccc12,0.1%,0.2%,-19.6%,.,-19.7
CCOC(=O)c1ccc(NS(=O)(=O)c2ccc3[nH]c(=O)[nH]c3c2)cc1,-5.7%,22.4µM*,-6.3%,-17.5%,0.1
CC(=O)N/C(=C\c1ccccc1)C(=O)OCc1ccccc1,.,-2.8%,.,.,1.2
O=C(CSc1nc2ccc(NC(=O)c3ccccc3C(=O)O)cc2s1)Nc1c(Cl)cccc1Cl,.,-3.7%,.,.,-8.0
CC1=CC(C)(C)NC(=S)N1c1cccc2cc(S(=O)(=O)O)ccc12,?,20µM*,-28.8%,31.6µM*,-9.7
COc1ccccc1C1Nc2c(sc3nc(C)cc(C)c23)C(=O)N1c1ccccc1 (stereo not drawn),4.1%,.,-29.7%,-8.7%,.
COc1ccc(-c2cc(-c3ccc(C)cc3)n[nH]2)c(O)c1,.,-0.8%,.,.,-8.5
CNC1=C(N(C(C)=O)c2ccc(Br)cc2)C(=O)c2ccccc2C1=O,2.4%,11.4%,-10.1%,?,-56.5*
COC(=O)CCCC1=CC2=CC(=O)C(C)(OC(=O)c3cccs3)C(=O)C2=CN1C(CO)CO (stereo not drawn),-4.6%[11.6 µM],15.6%,0.2%[11.6 µM],-2.2%[11.5 µM],-11.1
COc1ccc(NC(=O)C2CCCN2S(=O)(=O)c2ccc3nc(-c4ccccc4)[nH]c3c2)cc1 (stereo not drawn),-14.4%,.,-0.9%,2.3%,.
Cc1cccc(NC(=O)c2sc3nc(N4CCOCC4)c4c(c3c2N)CC(C)(C)OC4)c1,-1.9%,.,-25.4%,-9.1%,.
CCN=c1scc(C)n1/N=C/c1cc(Br)c(O)c(Br)c1,15.0%,?,?,?,6.2
Cc1cccc(C)c1OCc1nc2c3c(-c4ccccc4)c(-c4ccccc4)oc3ncn2n1,-2.6%,.,-8.4%,-4.5%,.
Cc1ccc(OCC(=O)OCc2cc(=O)n3nc(-c4cccs4)sc3n2)cc1C,-8.0%,.,-8.0%,?,.
Cc1ccc(N=C2NC(=O)/C(=C/c3cccnc3)S2)c(C)c1,-1.5%,6.6%,-10.0%,?,0.7
COc1ccc(C(=O)CN2CCN(S(=O)(=O)c3ccc(C(C)C)cc3)CC2)cc1,4.0%,.,-17.3%,-12.8%,.
Cc1ccccc1Nc1nc(NCc2ccco2)c2ccccc2n1,13.2%,?,?,?,0.2
COc1ccc(NC(=O)CC2Sc3ncnn3C2=O)cc1 (stereo not drawn),5.9%,44.7µM*,-10.6%,?,1.0
Cc1cc(C)c2c(N)c(S(=O)c3ccc(C(C)(C)C)cc3)sc2n1 (stereo not drawn),?,-21.4%,?,25.1µM*,1.6
Cc1cc2cc(C(c3nnnn3C3CCCC3)N(Cc3cccnc3)Cc3ccco3)c(=O)[nH]c2cc1C (stereo not drawn),-3.5%,56.2µM*,-16.8%,?,-3.4
CN(C)c1ccc(C(CNS(=O)(=O)c2ccc(F)cc2)c2c[nH]c3ccccc23)cc1 (stereo not drawn),12.4%,11.8%,11.2µM*[quencher],-11.5%,-7.6
NS(=O)(=O)c1ccc(NC(=S)N2CCN(c3ccccc3Cl)CC2)cc1,-11.9%,24.6%,-14.8%,-8.5%,1.7
CN(C)CCCN(C(=O)c1ccc2c(c1)OCCO2)c1nc2ccc(Cl)cc2s1,.,-6.4%,.,.,.
Cc1nncn1-c1ccc(C(=O)Nc2cc(F)ccc2F)cc1,-2.6%,.,-6.1%,-6.3%,.
CCN(CC)C1=N/C(=C\c2ccco2)C(=O)N1c1ccccc1,-7.7%,?,-8.4%,?,0.5
SMILES,Tau fibril FP,Sfp inh,Tau fluor cs,Tau ThT inhib,Coupling enz
S=c1[nH]nc(-c2ccccn2)n1/N=C/c1ccco1,5.0%,44.7µM*,-5.4%,-6.1%,4.4
COC(=O)c1ccc(Cn2cc(/C=C\[N+](=O)[O-])c3ccccc32)o1,.,56.2µM*,.,.,-0.3
O=C(c1ccccc1)c1ccccc1C(=O)c1ccccc1,-7.8%,15.5%,-6.7%,0.9%,-7.1
COc1ccc(N2C(=O)c3ccccc3C2O)cc1 (stereo not drawn),.,23.4%,.,.,3.5
O=C(CN1CCCN(Cc2ccccc2Cl)S1(=O)=O)NCc1ccccc1,4.4%,.,-1.1%,13.1%,.
CC1(C)Cc2ccccc2C2=C(C(=O)N3CCCCCC3)C(=O)C(=O)N21,0.7%,12.3%,3.3%,-1.5%,-42.5*
O=C(NCc1ccco1)c1cccnc1-c1nc2ccccc2s1,?,22.4µM*,-17.3%,?,-10.4
CC(=O)N1CCC2(CC1)CN(c1ccncc1)C2,.,8.2%,.,.,-0.2
CCCn1c(SCC(=O)NC(=O)NCc2ccco2)n[nH]c1=O,4.2%,22.4µM*,-0.2%,-8.1%,-8.2
CCc1cccc(NC(=O)Cn2nc3c4cc(F)ccc4n(Cc4cccc(C)c4)cc-3c2=O)c1,-11.3%,.,-5.9%,?,.
Cc1ccc(S(=O)(=O)Nc2cccc3ccc[n+](C)c23)cc1,.,-11.0%,.,.,-7.8
CCCn1nnc(NC(=S)NC(=O)c2cccs2)n1,-1.4%,39.8µM*,0.0%,-4.9%,-0.2
CCOCCn1c(SC)nc2c1c(=O)[nH]c(=O)n2C,-1.7%,17.8µM*,3.0%,3.5%,0.2
Cc1sc2nc(SCC(=O)Nc3c(C)n(C)n(-c4ccccc4)c3=O)n(C)c(=O)c2c1C,-7.6%,50.1µM*,-5.0%,?,2.2
COc1cc(/C=N/N=C(N)N)ccc1OCc1ccccc1Cl,-12.8%,25.1µM*,?,-8.4%,0.0
CCCCCCn1c(SCCCC)nc2c1c(=O)[nH]c(=O)n2C,-1.7%,12.8%,-1.9%,-13.2%,-1.8
Cc1[nH]c2ccccc2c1C(=O)COC(=O)c1ccc([N+](=O)[O-])s1,-1.7%,12.9%,11.2µM*[quencher],7.08µM*,-5.3
COc1cc(C(=S)N2CCOCC2)cc(OC)c1OC(=O)c1ccc(F)cc1,.,28.2µM*,.,.,4.4
CCn1ncc(/C=C2/SC(=S)NC2=O)c1C,1.6%,-11.3%,7.3%,-13.3%,-0.1
CCOc1ccc(OCC)c(NC(=O)C2CCN(S(=O)(=O)c3ccc(Br)s3)CC2)c1,-6.0%,.,-13.7%,-0.7%,.

# Screening results deposited in PubChem BioAssay by National Center for Advancing Translational Sciences (NCATS).
